Source: PubChem BioAssay
Only some compounds are listed: those with a hit (about 19% of all), similar ones and a draw of the others.
HepG2 viability – HepG2 cytotoxicity, counter-screen for TGF-b inhibitors | 410,000 compounds, 0.76% hits | Potency, µM (titrated, usually from 46.1 µM), inactives show at the top dose activity change, negative = cytotoxicity, hits mostly cytotoxic | HepG2 CAGA-GFP viability, ATP luminescence, 18 h; further: potency means the concentration at half of the fitted maximal effect
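CellTiter-Glo luminescence gave cytotoxicity after 18 hours at 37 degrees C. The cells were HepG2 CAGA-GFP in 1% FBS DMEM, stimulated with 500 pg/mL TGF-beta after compound addition. %Activity was normalised to no-cell wells (complete cell-killing) and DMSO (no toxicity), and curves were fitted and classified.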
TGFb inhibitor – TGF-b pathway inhibition; 410,000 compounds, 1.2% hits; HepG2 CAGA-GFP TGF-b/SMAD3 reporter, GFP fluorescence, 18 h; TGF-beta stimulated, 500 pg/mL final; Potency, µM (highest dose often 46.1 µM), for the others: at the highest dose activity, negative = inhibition, most hits filed as inhibitors; further: potency means the concentration at half of the fitted maximal effect; on the % scale 0 is the no-effect control and ±100 the full control effect; nearly all actives have a fitted effect of over 65% in size
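Inhibition of TGF-beta-driven CAGA-GFP reporter expression in HEPG2 cells is measured by cellular GFP fluorescence after 18 h stimulation with 500 pg/mL recombinant TGF-beta in 1% FBS medium at 37 degrees C.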
S-ASM inh – inhibitors of human secretory acid sphingomyelinase; P17405; placental ASM, HMU-PC fluorogenic substrate, 60 min; Potency, µM (highest dose often 57.5 µM), inactives show at the top dose activity change, negative = inhibition, most hits filed as inhibitors; 340,000 compounds, 0.006% hits; further: potency means the concentration at half of the fitted maximal effect
Target sequence (P17405 47-631 limits assumed): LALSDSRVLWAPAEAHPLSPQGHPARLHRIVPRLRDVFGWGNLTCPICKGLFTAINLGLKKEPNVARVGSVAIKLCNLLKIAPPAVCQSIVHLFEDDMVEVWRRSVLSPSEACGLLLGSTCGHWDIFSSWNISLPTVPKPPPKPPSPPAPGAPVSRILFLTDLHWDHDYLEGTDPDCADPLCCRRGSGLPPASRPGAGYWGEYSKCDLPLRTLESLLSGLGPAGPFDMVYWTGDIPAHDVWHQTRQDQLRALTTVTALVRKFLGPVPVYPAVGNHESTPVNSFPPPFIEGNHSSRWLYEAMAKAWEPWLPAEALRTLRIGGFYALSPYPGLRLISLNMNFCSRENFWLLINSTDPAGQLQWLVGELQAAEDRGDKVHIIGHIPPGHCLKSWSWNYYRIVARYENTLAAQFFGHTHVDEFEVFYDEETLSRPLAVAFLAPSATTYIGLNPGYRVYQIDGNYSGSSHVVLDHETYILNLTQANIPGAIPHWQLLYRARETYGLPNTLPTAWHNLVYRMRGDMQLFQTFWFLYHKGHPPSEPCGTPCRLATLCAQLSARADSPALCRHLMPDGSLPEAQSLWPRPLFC
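HMU-PC0 cleavage (9 uM final) by human placental ASM, 60 min at 37 °C following 10 min compound exposure at RT; stopped at pH 10, fluorescence Ex 386/Em 447 nm.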
DT40 TDP1 CPT – DT40-hTDP1 cell growth loss with CPT; chicken DT40 Tdp1-/-;hTDP1 cells + 20 nM CPT, ATP luminescence, 48 h; Potency, µM (top dose mostly 46.2 µM), for the others: at the top dose activity change, negative = growth inhibition, hits mostly inhibitors; 420,000 compounds, 12% hits; AID 686979; further: potency means the concentration at half of the fitted maximal effect; on the % scale 0 is the no-effect control and ±100 the full control effect; nearly all actives have a fitted effect of over 55% in size
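Cell growth measured by CellTiter-Glo luminescence after a minimum 48 h, 37 C compound exposure with 20 nM CPT in Tdp1-knockout DT40 cells stably expressing hTDP1, seeded 400/well; qHTS titration format.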
TDP1 cell noCPT – qHTS for Inhibitors of human tyrosyl-DNA phosphodiesterase 1 (TDP1): qHTS in cells in absence of CPT | 420,000 compounds, 15% hits | Potency, µM (titrated, usually from 46.2 µM), for inactives: at the top dose activity change, negative = growth inhibition, hits mostly inhibitors | DT40 Tdp1-/- hTDP1 cells, no CPT, ATP luminescence, 48 h; further: potency means the concentration at half of the fitted maximal effect; on the % scale 0 is the no-effect control and ±100 the full control effect; nearly all actives have a fitted effect of over 55% in size
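Compound effects on proliferation are scored in DT40 Tdp1-/-;hTDP1 cells in the absence of CPT. ATP levels (CellTiter-Glo luminescence) are recorded after a ≥48 hr, 37 °C incubation.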
IL1B secr inh – inhibitors of inflammasome signaling (IL-1 beta secretion). activity change, % at 57.5 µM. AID 743279. THP-1 LPS/ATP IL-1B secretion, AlphaLISA, 16 h; active compounds read low. 360,000 compounds, 4.7% hits; in the data active means activity change below about -50%; inconclusive means mostly about -30% to -49%; further: on the % scale 0 is the no-effect control and ±100 the full control effect
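THP-1 cells pretreated 1 hr with compounds (up to 57.5 uM final), then stimulated with LPS (250 ng/mL final) plus ATP (1.25 mM final); secreted IL-1B measured by AlphaLISA after 16 hr, decreased signal indicating inhibition.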
* marks the source's active call; other numbers are inactive results; i = inactive; ? = inconclusive; . = no result given; [ ] = another dose, or the depositor's remark. Unless noted, the call rests on the fitted dose curve; in most records, active means well fitted curve in the direction sought with a large enough effect; inconclusive means small, poorly fitted or top-dose-only effect, or another doubt; inactive means no such curve, though single readings can be large; an effect the other way counts as inactive or inconclusive.

SMILES	HepG2 viability	TGFb inhibitor	S-ASM inh	DT40 TDP1 CPT	TDP1 cell noCPT	IL1B secr inh
CCn1nc(NC(=O)c2cccs2)c2cc3ccccc3nc21	-2.5%	-1.9%	130.2%	?	?	?
CCOC(=O)C1CCN(C(c2cc3c(C)ccc(C)c3[nH]c2=O)c2nnnn2C2CCCCC2)CC1 (configuration not stated)	3.6%	-5.1%	-4.9%	28.2µM*	?	13.4
CCc1cc2ccccc2nc1Cl	-3.9%	2.6%	-1.7%	0.1%	15.4%	-7.0
Cn1nc(-c2ccccc2)cc1NC(=O)c1ccc(Cl)cc1	-2.7%	5.2%	-2.4%	-29.8%	-17.7%	-15.0
O=C(O)c1ccc(NC(=S)NC(=O)c2ccc3ccccc3c2)cc1	-15.7%	-2.2%	.	-1.1%	-2.8%	-6.4
Cc1ccc(-c2cc(C(=O)Nc3ccccc3C(N)=O)c3ccccc3n2)o1	-8.1%	?	i	14.6µM*	10.3µM*	-22.4
Cc1ccc(-c2c3c(=O)n(C)c(=O)n(C)c3c3n2-c2ccccc2NC3c2ccc(C)cc2O)cc1 (configuration not stated)	-96.7%	6.31µM*	.	20.6µM*	20.6µM*	.
COc1ccc(C(=O)CN2CCN(CCN3C(=O)c4cccc5cccc(c45)C3=O)CC2)cc1	-19.4%	?	-0.4%	?	20.6µM*	-20.5
Cc1ccc2cc(C)c(SCC#N)nc2c1	-2.0%	-2.9%	-4.2%	-4.0%	3.5%	?
Cc1ccc(/C=C/C(=O)c2ccc(N3CCOCC3)cc2)s1	-18.0%	-1.4%	-16.3%	-10.5%	?	?
COc1cccc(CNC(=O)CCCn2ncn3c(cc4occc43)c2=O)c1OC	-24.2%	-23.8%	.	-22.1%	1.9%	.
CCOC(CCn1c(SCc2ccc([N+](=O)[O-])cc2)nc2ccccc2c1=O)OCC	-6.1%	-26.6%	-8.8%	14.6µM*	13µM*	?
COc1ccc(C(=S)N2CCOCC2)cc1OC(=O)c1ccc(C)cc1	-3.0%	-4.3%	-3.4%	6.0%	-10.8%	-2.2
COc1cccc(C2CC(c3ccccc3Cl)n3nc(N)nc3N2)c1 (configuration not stated)	1.9%	-9.7%	3.5%	?	-19.5%	-5.0
C=CCNc1nc(NCC)nc(N2CCOCC2)n1	-7.5%	-58.6%	3.3%	-26.4%	-24.6%	5.1
CCCCC1=CC2=C(c3ccco3)C(=O)C(C)(OC(=O)c3ccc(OC)cc3)C(=O)C2=CN1Cc1ccc2c(c1)OCO2 (configuration not stated)	-21.6%	-1.5%	0.0%	9.2µM*	13µM*	?
Cc1ccc(Oc2nnc(-c3ccccc3)c3ccccc23)cc1	-63.7%	-8.2%	-3.1%	20.6µM*	?	-19.8
O=C1[C@H]2[C@@H](c3ccc(C(F)(F)F)cc3)N[C@]3(CCCN(Cc4ccc(F)cc4)C3=O)[C@H]2C(=O)N1Cc1ccccc1	-43.6%	?	.	?	?	-56.5*
Cc1cccc(NS(=O)(=O)c2cccc(C(=O)N3CCCC(C(F)(F)F)C3)c2)c1 (configuration not stated)	-48.4%	3.0%	3.9%	?	?	0.4
COc1ccc(OC)c(/C=C/c2[nH]c(=O)[nH]c(=O)c2[N+](=O)[O-])c1	2.8%	8.1%	-2.7%	18.6%	1.8%	-59.0*
O=[N+]([O-])c1cc([N+](=O)[O-])c2oc(-c3ccccc3)c(Br)c2c1O	-43.0%	?	37.0%	?	8.2µM*	15.0
CC(C)N(Cc1ccccc1)S(=O)(=O)c1ccc(F)cc1	-16.3%	-6.0%	0.1%	?	9.2µM*	-19.6
c1ccn2cc(-c3ccc4c(c3)OCO4)cc2c1	-0.9%	-22.4%	305.9%	16.4µM*	?	0.0
O=C(CSc1nnc(CNC(=O)C23CC4CC(CC(C4)C2)C3)n1-c1ccccc1)Nc1ccc(F)cc1	-13.9%	?	3.3%	?	?	-28.2
O=C(NCC1Cc2cccc(-c3cnccn3)c2O1)c1ccc(F)c(Cl)c1 (configuration not stated)	.	.	.	-0.1%	-11.8%	.
SMILES	HepG2 viability	TGFb inhibitor	S-ASM inh	DT40 TDP1 CPT	TDP1 cell noCPT	IL1B secr inh
CN(C)S(=O)(=O)c1ccc(N2CCOCC2)c(C(=O)NCc2ccc3c(c2)OCO3)c1	-4.4%	-1.4%	-1.1%	-7.8%	?	-9.3
CCCCSc1nnc2c(n1)OC(c1ccc(Br)s1)N(C(C)=O)c1ccccc1-2 (configuration not stated)	-19.3%	?	.	?	?	.
CC1CC(=O)N(CC(=O)Nc2cccc(F)c2)c2ccccc2S1(=O)=O (configuration not stated)	5.4%	-14.4%	2.9%	-4.8%	25.9%	2.6
COc1cc(OC)c2nc(C)c3c(c2c1)N(c1ccc(O)cc1)CC3	-25.8%	?	-2.1%	?	16.4µM*	.
COc1ccc(S(=O)(=O)Nc2ccc3c(c2)CCCN3S(=O)(=O)c2ccc(C)cc2)cc1F	0.8%	?	.	?	20.6µM*	.
COc1ccc(CN2CC[C@H]3C=CCc4cccc(c43)C2)cc1	-31.6%	-3.3%	14.9%	?	?	4.5
Cc1nc(-c2cccc(NC(=O)C3CCCCC3)c2)cs1	-20.3%	?	-3.3%	?	-24.2%	-5.0
O=C(COc1ccc(Br)cc1Cl)NCCCN1CCOCC1	7.5%	0.9%	-1.1%	-29.8%	3.8%	0.0
CCn1c(N2CCN(S(=O)(=O)c3ccc(Cl)cc3)CC2)nc2ccccc21	1.7%	?	-0.5%	14.6µM*	14.6µM*	-86.6*
COc1cccc(-c2cc(C(F)(F)F)n3nc(C(=O)N4CCCCC4c4cccnc4)cc3n2)c1 (configuration not stated)	-22.1%	-28.7%	49.1%	16.4µM*	16.4µM*	-71.8*
COc1cc(OC)c(N(C)C(=O)Cn2ncc3c([nH]c4ccccc43)c2=O)cc1Cl	-13.2%	-16.9%	.	?	?	.
COc1ccc2nc(C)cc(NCc3ccc(F)cc3)c2c1	-35.2%	5.5%	261.5%	?	23.1µM*	-78.8*
COc1ccc(NC(=O)c2oc3c(c2C)-c2nn(Cc4ccccc4Cl)cc2CC3)cc1OC	-9.7%	?	.	20.6µM*	20.6µM*	.
CCCn1c(NC(=O)c2ccc(C)cc2)nc2ccccc21	-15.7%	0.0%	-11.8%	?	25.9µM*	0.0
